A number with no mark means an inactive call. Records with an inconclusive call do not appear. Entries that show only a call come without a potency. Activity calls are given as the source filed them. Unless noted, calls follow the shape of the dose curve; as a rule, active = well fitted curve in the direction sought with a large enough effect; inconclusive = small, poorly fitted or top-dose-only effect, or another doubt; inactive = no such curve, though single readings can be large; an effect the other way counts as inactive or inconclusive.
Tests used:
[1] = AP1 Signaling Pathway (AID 357; active = well fitted curve in either direction with a large enough effect, not every such curve was filed as active;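 also: ME-180 reporter cells stimulated with EGF at its EC50 level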); conditions: ME-180 AP-1-bla reporter, EGF-induced, beta-lactamase ratio, 5 h; at 7.69 µM (top of the series) unless noted
Procedure, shortened: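 Titration-series screen for positive or negative modulators of EC50 EGF-induced signaling in ME-180 cells carrying an AP-1-driven beta-lactamase reporter. After 5 hours at 37 degrees Celsius, CCF4 460nm/530nm emission ratio gave %Activity; AC50 values derived.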

[2] = molecular target: Cytochrome P450 1A2 (Homo sapiens) (UniProt P05177); test: p450-cyp1a2 (AID 410; calls by dose curve; also: potency is read from the fitted curve at half-maximal effect)
Procedure, shortened: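 Luminescent demethylation readout: Luciferin-ME (100uM, equal to Km) turned over by 20nM CYP1A2 for 60 min at room temperature after NADPH regeneration addition, following 10 min compound preincubation. Normalization used 57 uM furafylline as full inhibition.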

[3] = NFAT Signaling Pathway (AID 444; active = well fitted curve in either direction with a large enough effect, not every such curve was filed as active;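 also: carbachol stimulus at about its EC50 of 1 µM final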); conditions: Jurkat NFAT-bla M1, carbachol, beta-lactamase ratio, 5 h; at 7.69 µM (top of the series) unless noted
Procedure, shortened: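 Read-out: CCF4 FRET ratio (460 nm/530 nm) after 1 h RT dye loading, used for %activity and AC50 from titration series. Cells: Jurkat NFAT-β-lactamase/M1 line, treated with compound plus 1 uM carbachol for 5 h, 37 °C.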

[4] = Stat Signaling Pathway (AID 446; active = well fitted curve in either direction with a large enough effect, not every such curve was filed as active;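 also: ME-180 cervical cancer cells given 40 pM IL-6 alongside compound; SIE-controlled beta-lactamase reporter measured as 460/530 nm FRET emission ratio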); conditions: ME-180 SIE beta-lactamase reporter, IL-6 stimulated, 5 h; at 7.69 µM (top of the series) unless noted
Procedure, shortened: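 Overnight-plated ME-180 cells bearing a STAT Inducible Element beta-lactamase reporter; 5 h co-exposure to compound and 40 pM IL-6; values normalized to 300 pM IL-6 and 125 nM JAK inhibitor controls.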

[5] = molecular target: Glucocorticoid receptor (Homo sapiens) (UniProt P04150); test: GR-GFP Redistribution (AID 450;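 active = compounds whose dose series gives a full or clear partial fitted curve of increased nuclear translocation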; also: potency is read from the fitted curve at half-maximal effect); conditions: U2OS GR-GFP nuclear translocation, laser cytometry, 2 h
[6] = molecular target: Glucocorticoid receptor (Homo sapiens) (UniProt P04150); test: GR-EFC Redistribution (AID 451; calls by dose curve; also: potency is read from the fitted curve at half-maximal effect); conditions: CHO-K1 GR-EFC translocation, beta-gal luminescence, 2 h
Procedure, shortened: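 Translocation of GR-ED fusion to nuclear EA restores b-gal, read by luminescence after 1 h room-temperature detection. Engineered CHO-K1 biosensor cells, 1,000/well, exposed 2 h at 37 C to titrations up to 46 uM final.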

[7] = molecular target: Mitogen-activated protein kinase 10 (Mus musculus) (UniProt Q61831); test: JNK3 AlphaScreen Assay (AID 530; active = well fitted curve in either direction with a large enough effect, not every such curve was filed as active;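 also: kinase came from lysate of stimulated human HepG2 cells; signal reports phosphorylation of biotinylated GST-cJun 1-79 at Ser73 with 10 µM ATP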)
Procedure, shortened: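 qHTS titrations with 15 min compound pre-incubation before adding ATP (10 uM final). Read-out: AlphaScreen of Ser73-phosphorylated biotin-GST-cJun using HepG2 lysate JNK3 activated by IL-1β and TNFα.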

[8] = molecular target: 3',5'-cyclic-AMP phosphodiesterase 4B (Homo sapiens) (UniProt Q07343); test: qHTS Assay for Inhibitors of PDE-IV (AID 607; active = well fitted activation curve with a large enough effect in the main read-out, with a control signal flat, not every such curve was filed as active)
Procedure, shortened: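 Live HEK293 cells with a modified cyclic nucleotide-gated (CNG) channel report intracellular cAMP via membrane-potential dye fluorescence (ex 535/em 590 nm). Endogenous PDE-IV was targeted. Compounds were tested at up to 22.9 uM final; RO 20-1724 100 uM served as control.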

[9] = molecular target: Cytochrome P450 3A4 (Homo sapiens) (UniProt P08684); test: qHTS Assay for Activators of Cytochrome P450 3A4 (AID 885); also: nearly all actives have a fitted effect of over 65% in size
Procedure, shortened: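 Using 20nM recombinant human CYP3A4 in potassium phosphate (200mM), substrate Luciferin-PPXE at 25uM, luminescent luciferin detection followed a 60-min RT NADPH reaction; data scaled to 57 uM ketoconazole.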

[10] = molecular target: Dual specificity protein kinase CLK4 (Homo sapiens) (UniProt Q9HAZ1); test: qHTS Assay for Inhibitors of CDC-like Kinase 4 (Kinase-Glo Assay) (AID 1770); also: nearly all actives have a fitted effect of over 65% in size; also: potency is read from the fitted curve at half-maximal effect
Procedure, shortened: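 25 nM Clk4 with 100 uM RS repeat peptide and 1 uM ATP (final) in Tris pH7.5, 10 mM MgCl2, 4.5 h at room temperature. Remaining ATP measured by Kinase-Glo luciferase luminescence.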

[11] = molecular target: Dual specificity protein kinase CLK4 (Homo sapiens) (UniProt Q9HAZ1); test: qHTS Assay for Inhibitors of CDC-like Kinase 4 (ADP-Glo Assay) (AID 1771); also: nearly all actives have a fitted effect of over 70% in size; also: potency is read from the fitted curve at half-maximal effect
Procedure, shortened: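 ADP production was read by ADP-Glo luminescence after residual ATP depletion, following 1 h room-temperature reaction of 25 nM Clk4, 1 uM ATP and 100 uM RS peptide with MgCl2, EGTA, DTT and Triton X-100.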

[12] = molecular target: Dual specificity protein kinase CLK4 (Homo sapiens) (UniProt Q9HAZ1); test: qHTS Assay for Inhibitors of CDC-like Kinase 4 (ADP-FP Assay) (AID 1795);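 also: recombinant human CLK4 phosphorylating RS repeat peptide at 1 µM ATP; nearly all actives have a fitted effect of over 60% in size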
Procedure, shortened: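 Recombinant Clk4 (6.25 nM) phosphorylated 100 uM RS repeat peptide with 1 uM ATP in 25 mM Tris pH 7.5, 10 mM MgCl2, 0.5 mM EGTA, 2.5 mM DTT, 0.01% Triton X-100 for 1 h. ADP was detected by Transcreener ADP2 competitive fluorescence polarization after 30 min at room temperature.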

[13] = molecular target: Ubiquitin carboxyl-terminal hydrolase 1 (Homo sapiens) (UniProt O94782); test: Inhibitors of USP1/UAF1: Pilot qHTS (AID 504865);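 also: rhodamine fluorescence freed from ubiquitin-rhodamine substrate followed over time; top concentration of the series differs between compounds; nearly all actives have a fitted effect of over 35% in size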
Procedure, shortened: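 USP1/UAF1 complex at 1 nM preincubated 15 min at room temperature with compound, then Ub-Rho substrate added at 150 nM final. Fluorescence (480/540 nm) read kinetically in 50 mM HEPES pH 7.8, 0.5 mM EDTA, 1 mM TCEP, 0.1 mg/ml BSA, 0.01% Tween-20.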

[14] = Primary qHTS for small molecule stabilizers of the endoplasmic reticulum resident proteome: Secreted ER Calcium Modulated Protein (SERCaMP) assay (AID 1508630)
Procedure, shortened: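 The SH-SY5Y reporter protocol was run at 3 concentrations up to 38.3 uM (primary) or 11 concentrations (follow-up): 16 h compound, 100 nM thapsigargin for 4 h, then extracellular luciferase luminescence.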

[15] = molecular target: Lysosomal acid glucosylceramidase (Homo sapiens) (UniProt P04062); test: Glucocerebrosidase-p2 (AID 348; in the data active = potency below about 10 µM; also: potency is read from the fitted curve at half-maximal effect); conditions: purified GBA, blue fluorogenic substrate, 40 min
Procedure, shortened: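 Normal human glucocerebrosidase (0.2 nM) with blue fluorogenic substrate (80 uM final) in citrate/phosphate pH 5.9 with 10mM sodium taurocholate, 0.01% tween-20; 40 min RT, NaOH/glycine stop; fluorescence Ex 365/Em 440; AC50 from a titration from 0.6 nM upwards.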

[16] = qHTS Assay for Identification of Small Molecule Agonists for Hypoxia Response Element Signaling Pathway (AID 914; active = well fitted activation curve with a large enough effect in the signal ratio, with a control signal flat, not every such curve was filed as active; the % refers to the signal ratio; also: potency is read from the fitted curve at half-maximal effect); conditions: ME-180 (cervical carcinoma) HRE-bla reporter, beta-lactamase ratio, CoCl2, 17 h; activation: stronger effect = higher value
Procedure, shortened: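 AC50 values come from titration-series %Activity, taken as the 460/530nm ratio of CCF4 fluorescence (excitation 405nm). CellSensor HRE-bla ME-180 cells were treated 17 hours at 37 C with compound plus an EC50 level of CoCl2.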

[17] = molecular target: Cytochrome P450 3A4 (Homo sapiens) (UniProt P08684); test: qHTS Assay for Inhibitors and Substrates of Cytochrome P450 3A4 (AID 884); also: potency is read from the fitted curve at half-maximal effect; nearly all actives have a fitted effect of over 50% in size
Procedure, shortened: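 Luminescent readout of luciferin produced by CYP3A4 (20 nM) dealkylation of Luciferin-PPXE, 25 uM (its KM). NADPH-driven reaction ran 60 min at RT after 10 min compound preincubation; data scaled to 57 uM ketoconazole as 100% inhibition.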

[18] = molecular target: Cytochrome P450 2C19 (Homo sapiens) (UniProt P33261); test: qHTS Assay for Inhibitors and Substrates of Cytochrome P450 2C19 (AID 899); also: potency is read from the fitted curve at half-maximal effect; nearly all actives have a fitted effect of over 60% in size
Procedure, shortened: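 Reactions contain 5nM enzyme, 10uM Luciferin-H EGE (KM) and 50mM KPO4; compound preincubates 10 min at 37C, NADPH regeneration starts turnover for 60 min. Luminescence after detection reagent gives activity.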

Sequence of Lysosomal acid glucosylceramidase (Homo sapiens) (P04062 whole entry, looked up): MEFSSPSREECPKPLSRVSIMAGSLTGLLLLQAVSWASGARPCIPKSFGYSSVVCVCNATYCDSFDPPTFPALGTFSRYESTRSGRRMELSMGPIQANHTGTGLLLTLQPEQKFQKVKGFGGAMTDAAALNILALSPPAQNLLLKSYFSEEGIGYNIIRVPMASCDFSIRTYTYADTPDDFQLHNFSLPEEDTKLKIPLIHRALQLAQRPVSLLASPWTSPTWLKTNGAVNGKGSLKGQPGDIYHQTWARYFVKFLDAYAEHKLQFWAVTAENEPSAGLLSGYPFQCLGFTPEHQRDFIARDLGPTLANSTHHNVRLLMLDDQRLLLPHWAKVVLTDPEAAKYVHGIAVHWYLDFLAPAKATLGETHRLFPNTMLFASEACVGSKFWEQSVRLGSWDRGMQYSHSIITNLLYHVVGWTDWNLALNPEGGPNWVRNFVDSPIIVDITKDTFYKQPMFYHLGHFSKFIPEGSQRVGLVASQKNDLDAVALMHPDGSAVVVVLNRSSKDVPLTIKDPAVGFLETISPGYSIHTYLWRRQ
Sequence of Cytochrome P450 1A2 (Homo sapiens) (P05177 whole entry, looked up): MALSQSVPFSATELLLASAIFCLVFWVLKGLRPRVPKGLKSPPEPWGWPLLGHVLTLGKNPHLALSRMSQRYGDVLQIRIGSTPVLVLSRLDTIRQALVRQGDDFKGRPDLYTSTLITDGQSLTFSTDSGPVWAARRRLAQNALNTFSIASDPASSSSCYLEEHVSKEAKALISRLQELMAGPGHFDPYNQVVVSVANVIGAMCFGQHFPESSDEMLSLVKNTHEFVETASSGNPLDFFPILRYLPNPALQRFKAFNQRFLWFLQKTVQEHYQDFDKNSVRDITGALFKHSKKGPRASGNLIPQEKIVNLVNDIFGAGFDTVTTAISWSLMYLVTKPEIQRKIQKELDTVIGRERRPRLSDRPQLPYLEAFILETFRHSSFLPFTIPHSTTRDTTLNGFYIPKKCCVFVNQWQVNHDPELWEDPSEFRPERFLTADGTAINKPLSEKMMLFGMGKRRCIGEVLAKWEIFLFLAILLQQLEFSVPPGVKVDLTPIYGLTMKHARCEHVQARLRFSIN
Sequence of Cytochrome P450 3A4 (Homo sapiens) (P08684 whole entry, looked up): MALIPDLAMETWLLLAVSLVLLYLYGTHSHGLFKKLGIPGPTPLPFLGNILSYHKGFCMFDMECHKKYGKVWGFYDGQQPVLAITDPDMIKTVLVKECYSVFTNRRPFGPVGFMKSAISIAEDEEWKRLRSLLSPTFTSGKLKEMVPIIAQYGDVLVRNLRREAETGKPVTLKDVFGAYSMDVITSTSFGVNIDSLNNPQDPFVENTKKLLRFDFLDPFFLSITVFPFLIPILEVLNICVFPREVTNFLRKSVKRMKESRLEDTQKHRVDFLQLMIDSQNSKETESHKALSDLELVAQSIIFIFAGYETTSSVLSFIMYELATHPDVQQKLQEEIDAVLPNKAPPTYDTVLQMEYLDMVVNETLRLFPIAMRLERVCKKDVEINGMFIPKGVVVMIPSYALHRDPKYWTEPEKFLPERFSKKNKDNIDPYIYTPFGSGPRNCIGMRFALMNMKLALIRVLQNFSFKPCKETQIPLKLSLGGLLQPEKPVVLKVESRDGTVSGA
Sequence of Dual specificity protein kinase CLK4 (Homo sapiens) (Q9HAZ1 whole entry, looked up): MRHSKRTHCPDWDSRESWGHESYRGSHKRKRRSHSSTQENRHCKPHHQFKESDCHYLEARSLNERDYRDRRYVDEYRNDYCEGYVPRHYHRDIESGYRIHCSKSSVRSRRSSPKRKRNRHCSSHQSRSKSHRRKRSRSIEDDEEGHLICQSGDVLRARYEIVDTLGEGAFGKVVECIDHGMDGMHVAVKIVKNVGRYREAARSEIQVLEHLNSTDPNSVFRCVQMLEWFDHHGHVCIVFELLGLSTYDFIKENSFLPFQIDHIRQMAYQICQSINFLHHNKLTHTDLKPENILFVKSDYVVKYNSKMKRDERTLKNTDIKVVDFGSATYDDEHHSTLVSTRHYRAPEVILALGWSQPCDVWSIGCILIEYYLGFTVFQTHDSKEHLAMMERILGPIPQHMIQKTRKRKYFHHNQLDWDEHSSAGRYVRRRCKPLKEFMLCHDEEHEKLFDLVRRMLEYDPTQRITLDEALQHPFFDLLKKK
Sequence of Ubiquitin carboxyl-terminal hydrolase 1 (Homo sapiens) (O94782 whole entry, looked up): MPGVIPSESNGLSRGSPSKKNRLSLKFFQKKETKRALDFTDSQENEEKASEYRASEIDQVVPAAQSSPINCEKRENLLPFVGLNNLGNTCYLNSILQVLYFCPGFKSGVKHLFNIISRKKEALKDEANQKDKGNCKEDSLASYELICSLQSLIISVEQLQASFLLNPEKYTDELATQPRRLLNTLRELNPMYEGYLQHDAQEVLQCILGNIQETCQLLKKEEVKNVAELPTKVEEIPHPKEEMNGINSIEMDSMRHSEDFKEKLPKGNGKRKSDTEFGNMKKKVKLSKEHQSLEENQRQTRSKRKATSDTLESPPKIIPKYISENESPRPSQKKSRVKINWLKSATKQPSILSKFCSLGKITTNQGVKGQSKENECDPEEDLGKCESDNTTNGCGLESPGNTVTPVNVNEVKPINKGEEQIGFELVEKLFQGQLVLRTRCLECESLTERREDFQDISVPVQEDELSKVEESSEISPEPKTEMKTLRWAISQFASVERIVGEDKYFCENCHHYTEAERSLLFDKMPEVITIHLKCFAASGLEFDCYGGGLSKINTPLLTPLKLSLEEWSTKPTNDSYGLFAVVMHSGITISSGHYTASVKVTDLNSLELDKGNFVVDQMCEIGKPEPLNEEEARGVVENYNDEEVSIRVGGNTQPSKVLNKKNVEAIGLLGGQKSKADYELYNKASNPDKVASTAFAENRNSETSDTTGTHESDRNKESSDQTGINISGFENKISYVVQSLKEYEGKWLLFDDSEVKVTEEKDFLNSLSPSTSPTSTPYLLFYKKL
Sequence of 3',5'-cyclic-AMP phosphodiesterase 4B (Homo sapiens) (Q07343 whole entry, looked up): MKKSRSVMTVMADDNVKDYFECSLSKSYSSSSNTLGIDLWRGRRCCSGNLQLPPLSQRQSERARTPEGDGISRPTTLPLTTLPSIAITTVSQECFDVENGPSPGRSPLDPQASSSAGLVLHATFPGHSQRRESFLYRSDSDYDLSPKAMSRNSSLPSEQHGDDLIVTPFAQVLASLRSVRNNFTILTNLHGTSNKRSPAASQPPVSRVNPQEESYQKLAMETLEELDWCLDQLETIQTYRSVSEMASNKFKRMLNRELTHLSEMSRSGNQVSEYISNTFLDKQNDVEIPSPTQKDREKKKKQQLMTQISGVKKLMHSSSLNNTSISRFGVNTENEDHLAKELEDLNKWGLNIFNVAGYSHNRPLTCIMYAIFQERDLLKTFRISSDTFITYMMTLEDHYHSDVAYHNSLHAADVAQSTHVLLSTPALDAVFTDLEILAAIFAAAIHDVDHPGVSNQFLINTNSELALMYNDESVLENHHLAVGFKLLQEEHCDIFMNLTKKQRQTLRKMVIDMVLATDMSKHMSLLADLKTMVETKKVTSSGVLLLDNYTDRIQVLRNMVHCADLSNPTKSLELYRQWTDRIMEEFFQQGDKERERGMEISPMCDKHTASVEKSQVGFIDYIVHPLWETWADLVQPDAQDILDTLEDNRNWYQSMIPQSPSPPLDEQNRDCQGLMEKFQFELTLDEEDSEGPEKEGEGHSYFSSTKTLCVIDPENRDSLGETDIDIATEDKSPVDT
Sequence of Glucocorticoid receptor (Homo sapiens) (P04150 whole entry, looked up, the tested form may be a part): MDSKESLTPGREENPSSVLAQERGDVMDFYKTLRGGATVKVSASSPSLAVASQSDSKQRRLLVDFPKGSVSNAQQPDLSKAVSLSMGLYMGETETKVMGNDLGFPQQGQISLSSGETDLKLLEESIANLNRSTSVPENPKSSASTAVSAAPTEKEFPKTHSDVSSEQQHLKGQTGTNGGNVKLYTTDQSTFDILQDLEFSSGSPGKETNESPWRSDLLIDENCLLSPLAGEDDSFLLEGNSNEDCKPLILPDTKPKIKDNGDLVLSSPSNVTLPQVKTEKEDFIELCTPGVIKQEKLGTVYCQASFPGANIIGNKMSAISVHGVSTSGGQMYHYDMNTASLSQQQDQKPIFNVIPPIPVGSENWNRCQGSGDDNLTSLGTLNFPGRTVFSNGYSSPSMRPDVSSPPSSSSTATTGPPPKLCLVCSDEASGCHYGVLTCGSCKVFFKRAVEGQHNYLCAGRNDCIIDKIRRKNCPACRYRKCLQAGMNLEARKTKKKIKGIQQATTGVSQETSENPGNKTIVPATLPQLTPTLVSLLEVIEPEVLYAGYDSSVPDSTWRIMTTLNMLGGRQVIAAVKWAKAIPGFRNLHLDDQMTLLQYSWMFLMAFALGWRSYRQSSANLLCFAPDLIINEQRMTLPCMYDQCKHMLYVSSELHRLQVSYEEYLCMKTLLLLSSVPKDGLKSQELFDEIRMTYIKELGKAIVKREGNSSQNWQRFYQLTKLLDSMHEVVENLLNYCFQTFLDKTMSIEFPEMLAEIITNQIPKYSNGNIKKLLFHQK
Sequence of Cytochrome P450 2C19 (Homo sapiens) (P33261 whole entry, looked up): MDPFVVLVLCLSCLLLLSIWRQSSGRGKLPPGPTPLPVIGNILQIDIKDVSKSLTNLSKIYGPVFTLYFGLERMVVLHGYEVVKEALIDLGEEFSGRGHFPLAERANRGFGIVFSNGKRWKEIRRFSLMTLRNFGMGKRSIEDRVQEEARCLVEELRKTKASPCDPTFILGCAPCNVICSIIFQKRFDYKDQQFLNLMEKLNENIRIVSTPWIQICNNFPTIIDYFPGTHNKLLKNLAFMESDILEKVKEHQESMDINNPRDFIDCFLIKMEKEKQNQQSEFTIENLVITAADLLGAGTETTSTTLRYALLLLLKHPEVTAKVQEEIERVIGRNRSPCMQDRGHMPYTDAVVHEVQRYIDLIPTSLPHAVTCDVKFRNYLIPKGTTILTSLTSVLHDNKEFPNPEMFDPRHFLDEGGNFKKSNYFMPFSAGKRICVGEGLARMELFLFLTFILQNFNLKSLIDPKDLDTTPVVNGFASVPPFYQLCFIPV

Structure (SMILES)	activity change, negative = inhibition [1] [%]	Potency [2]	activity change, negative = inhibition [3] [%]	activity, negative = inhibition [4] [%]	Potency [5] [µM]	Potency [6] [µM]	Potency [7]	Potency [8]	Potency [9]	Potency [10]	Potency [11]	Potency [12]	Potency [13]	outcome [14]	Potency [15] [µM]	Potency [16]	Potency [17]	Potency [18]
COc1ccc(CNc2ccnc(-c3ccc(N(C)C)cc3)n2)c(OC)c1	8.69	3.16 µM (active)	-3.37	-13.6	> 46	> 46	inactive	inactive	inactive	inactive	inactive	inactive	inactive	inactive				
N#CCCn1c(=O)c(-c2ccc(F)cc2)nc2cnc(N3CCNCC3)nc21						> 46	inactive	inactive	inactive	inactive	inactive	inactive	inactive	inactive	> 11.4	3.16 µM (active)		
COc1ccc2[nH]cc(CCNc3ccnc(-c4ccc(N(C)C)cc4)n3)c2c1	11.2	0.631 µM (active)			> 46	> 46		inactive	inactive	15.8 µM (active)	14.1 µM (active)	inactive	inactive	inactive			5.01 µM (active)	6.31 µM (active)
COc1ccc(-c2nc3cnc(OCc4ccccc4)nc3n(CCC#N)c2=O)cc1							inactive	inactive	inactive	inactive	inactive	inactive	inactive	inactive	> 11.4			
CCNc1ncc2nc(-c3ccc(Cl)cc3)c(=O)n(C)c2n1	23.6	0.398 µM (active)	20		> 9.22	> 46	inactive	inactive		inactive	inactive	inactive	inactive	inactive				
CCNc1ncc2nc(-c3ccccc3)c(=O)n(Cc3cccc(OC)c3)c2n1					> 9.22	> 46	inactive		inactive	inactive	inactive	inactive	inactive	inactive	> 11.4			
O=c1c(-c2cc(F)cc(F)c2)nc2cnc(N3CCNCC3)nc2n1Cc1ccc(F)cc1					> 9.22	> 46	inactive	inactive		inactive	inactive	inactive		inactive	> 11.4			
